The record followed here is PubChem BioAssay.

Activity calls are given as the source filed them. The rule behind the calls is not given here.

The assay deals with Pantothenate synthetase (Mycobacterium tuberculosis (strain ATCC 25618 / H37Rv)) (UniProt P9WIL5). As to the kind of experiment: Recombinant Mtb pantothenate synthetase (PanC) inhibitors, coupled enzyme, confirmatory (AID 375).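 Note: 0% = full reaction with vehicle and 100% = no enzyme background.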 Particulars: coupled enzyme assay; at 10 µM, active compounds read high.
Sequence of Pantothenate synthetase (Mycobacterium tuberculosis (strain ATCC 25618 / H37Rv)) (P9WIL5 whole entry, looked up): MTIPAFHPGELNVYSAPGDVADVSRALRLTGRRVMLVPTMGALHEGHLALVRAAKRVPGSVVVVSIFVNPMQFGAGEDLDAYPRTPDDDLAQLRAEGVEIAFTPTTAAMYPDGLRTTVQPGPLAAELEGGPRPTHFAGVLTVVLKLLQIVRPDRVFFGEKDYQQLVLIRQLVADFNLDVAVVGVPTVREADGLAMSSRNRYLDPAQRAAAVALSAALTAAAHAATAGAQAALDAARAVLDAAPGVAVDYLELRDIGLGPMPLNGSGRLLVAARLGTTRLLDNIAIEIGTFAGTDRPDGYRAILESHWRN
For orientation: inhibition means the percentage by which the read-out fell short of the control. With `CCCN(CCC)CCCNS(=O)(=O)c1ccc2c(c1)oc(=O)n2C`, the inhibition is 0% (inactive).
The figure for `COc1cccc(S(=O)(=O)Nc2ccc(C(=O)N3CCN(C(=O)c4ccco4)CC3)cc2)c1` is 0% (inactive).
The figure for `O=C(CSCc1cccc(F)c1)N1CCN(c2ccccc2)CC1` is 4% (inactive).
The figure for `COc1cccc(-c2noc(C3CCCN(C(=O)Cc4ccccc4)C3)n2)c1` (stereo not given) is 0% (inactive); for `CCCC(=O)Nc1c2c(nn1-c1ccc(OC)cc1)CS(=O)C2` (stereo not given) it is 1% (inactive).
In the case of `CCC(Oc1ccc2ccccc2c1)C(=O)O` (stereo not given), the inhibition is 0% (inactive).
Regarding `COc1ccc(Cc2noc(-c3ccc(C)cc3)n2)cc1`, the inhibition was 0% (inactive).
In the case of `COc1ccccc1N1CCN(Cc2nc(N)nc(Nc3ccc(C)c(Cl)c3)n2)CC1`, the inhibition was 3% (inactive).
The figure for `CC1=C(C#N)C(=O)NC(C)(C)C1` is 0% (inactive).
The figure for `Cc1ccccc1N1OC2C(=O)N(c3ccc(F)cc3)C(=O)C2C1c1ccccn1` (stereo not given) is 3% (inactive).
Turning to `O=C(COc1nnnc2ccccc12)N1CCCc2ccccc21`, the inhibition is 0% (inactive).
Take `CCN(CC)S(=O)(=O)c1ccc(Cl)c(C(=O)OC)c1`: the inhibition is 8% (inactive).
The figure for `COc1ccccc1-n1c(SCC(=O)NC(C)(C)C)nnc1-c1ccco1` is 0% (inactive).
The figure for `Cn1cc(C2NC(=O)c3c(sc4c3CCCC4)N2)c2ccccc21` (stereo not given) is 0% (inactive); for `CCC(c1nnnn1CCOC)N(Cc1ccc(C)cc1)Cc1cc2cc(OC)ccc2[nH]c1=O` (stereo not given) it is 0% (inactive).
In the case of `Cc1ccc(C)c(S(=O)(=O)C(C#N)c2nc3ccccc3nc2N2CC(C)OC(C)C2)c1` (stereo not given) it was 0% (inactive).
Regarding `CC(C)OC(=O)CSc1nnc(-c2ccco2)n1N`, the inhibition is 0% (inactive).
In the case of `CC(C)CN(CC(C)C)C(=O)CS(=O)(=O)Cc1ccccc1` it was 0% (inactive); in that of `O=C(NC1CCS(=O)(=O)C1)OC1CCCCC1` (stereo not given), 0% (inactive); in that of `CCCCC(NC(C)=O)c1nc2ccccc2n1CCC` (stereo not given), 0% (inactive).
In the case of `Cc1noc(C(=O)Nc2ccc3c(c2)OCO3)c1Cl` it was 0% (inactive); in that of `Cc1nc2ccccc2nc1OCC(=O)Nc1cc(C(F)(F)F)ccc1N1CCOCC1`, 0% (inactive).
As to `COc1cc(C2C(C(=O)c3ccc(C)o3)=C(O)C(=O)N2c2cc(C)on2)cc(Br)c1O` (stereo not given), the inhibition was 0% (inactive).
In the case of `Cc1nc2ccc(F)cc2cc1C(=O)NCC1CCCO1` (stereo not given) it was 0% (inactive); in that of `Cc1ccccc1CNS(=O)(=O)c1ccc2c(c1)OCCO2`, 0% (inactive); in that of `N#CC(C(=O)Nc1ccccc1)=C1CCCCC1`, 7% (inactive).
The figure for `CCn1cc(C(=O)O)c(=O)c2cc(F)c(N3CCNCC3)nc21` is 6% (inactive); for `Cc1nc2ccccn2c1P(=O)(N1CCCCC1)N1CCCCC1` it is 4% (inactive).
In the case of `CCOC(=O)C1CCN(C(=O)CCCCn2c(=O)[nH]c3ccccc3c2=O)CC1`, the inhibition is 2% (inactive).
Regarding `O=C(c1ccc2ccccc2n1)N1CCN(c2ccccc2)CC1`, the inhibition is 0% (inactive).
As for `CCOC(=O)N1CCN(C(=O)CN(c2ccc(C)cc2)S(=O)(=O)c2c(C)noc2C)CC1`, the inhibition is 0% (inactive).
`CCCn1nc(NC(=O)c2cccs2)c2cc3cc(OC)ccc3nc21`: the inhibition was 0% (inactive).
In the case of `CCOc1ccc2cc(C#N)c(SCC(=O)N3CCC(C)CC3)nc2c1` it was 10% (inactive).
In the case of `O=C(Cn1ncc2ccccc21)N1CCN(c2cccc(C(F)(F)F)c2)CC1` it was 2% (inactive).
The figure for `Cc1ccc(-c2csc3nnc(SCC(=O)NCc4ccco4)n23)cc1` is 2% (inactive); for `Cc1cccc(Cn2c(=O)n(Cc3ccco3)c(=O)c3ccccc32)c1` it is 0% (inactive); for `O=C(CCCCC(=O)NCc1cccs1)NCc1cccs1` it is 8% (inactive).
With `CC1CN(S(=O)(=O)c2cccc(C(=O)OCc3cc(=O)oc4cc(O)ccc34)c2)CC(C)O1` (stereo not given), the inhibition is 7% (inactive).
Consider `CC1C/C=C/C=C/C=C/C=C/C(O[C@@H]2O[C@H](C)[C@@H](O)[C@H](N)[C@@H]2O)CC2OC(O)(CC(O)CC3OC3/C=C/C(=O)O1)CC(O)C2C(=O)O` (stereo not given in full), for which the inhibition is 5% (inactive).
In the case of `O=C(CSc1nc(N2CCCCC2)nc(N2CCCCC2)n1)Nc1nccs1` it was 0% (inactive).
